Measurements as given in PubChem BioAssay AID504834 (National Center for Advancing Translational Sciences (NCATS), 2011).
Several values for one entry are separate records, joined by “and”; a condition that tells them apart may be missing. Equal values may be shown once. Out of some 320,000 compounds screened, about 22,000 (6.9%) were called active. Entries that show only a call come without a potency. Inconclusive results (about 27%) are left out. The call rests on the fitted dose curve; in most records, active means well fitted inhibition curve with a large enough effect; inconclusive means small, poorly fitted or top-dose-only effect, or another doubt; inactive means no such curve, though single readings can be large or run the other way. For the sample, actives were picked, then their nearest neighbours and some compounds at random. More than one record can exist for a structure, and the calls need not agree.

Assay: Primary qHTS for delayed death inhibitors of the malarial parasite plastid, 96 hour incubation
Details: P. falciparum luciferase reporter growth; series mostly up to 28.7 µM
In short: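 Two-generation exposure (96 h) targets delayed-death phenotype. Reporter parasites carrying integrated firefly luciferase, in red cells at 2% hematocrit and 0.05% parasitemia final, kept at 37 C, 5% CO2; luminescence loss indicates inhibition.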
Potency means the concentration at half of the fitted maximal effect.

SMILES | Potency
Cc1[nH]c2ccccc2c1C(=O)CSCC(=O)O | inactive
O=C(O)c1ccccc1-c1ccccc1C(=O)Nc1ccccc1Br | inactive
CCn1c(SCC(=O)NC2CC2)nnc1-c1ccccn1 | inactive
CN(CC(=O)Nc1ccc(F)cc1)CC(=O)N1CCCCC1 | inactive
Cc1ccc(CSCCNC(=O)CN(c2ccc(F)cc2)S(C)(=O)=O)cc1 | inactive
Cn1nc(C(=O)OCC(=O)N(Cc2ccccc2)C(C)(C)C)c2ccccc2c1=O | inactive
CCOc1ccc(C(C)=O)cc1COC(=O)CN1C(=O)NC2(CCCC2)C1=O | 5.22 µM (active)
COCC(C)OC(=O)c1c(N)n(CCCN2CCOCC2)c2nc3ccccc3nc12 (configuration not stated) | inactive
CCCCn1c(N)c(N(CC(C)C)C(=O)c2cccc(S(=O)(=O)N3CC(C)OC(C)C3)c2)c(=O)[nH]c1=O (configuration not stated) | inactive
CCC(=O)N1c2ccc(S(=O)(=O)CCC(=O)N3CCN(c4ccccc4)CC3)cc2CC1C (configuration not stated) | inactive
CCCCOC(=O)Nc1nnc(CC(=O)NCc2ccccc2)s1 | inactive
CC(NS(=O)(=O)c1ccc(Cl)cc1)C(=O)Nc1ccc2c(c1)OCCO2 (configuration not stated) | inactive
CCC(=O)N1CCc2cc(S(=O)(=O)NC(C(=O)N3CCc4ccccc4C3)C(C)C)ccc21 (configuration not stated) | inactive
COc1cc(OC)cc(-c2cc3nc(C4CCN(C(=O)OC(C)(C)C)CC4)cc(=O)n3[nH]2)c1 | 1.65 µM (active)
COc1ccc(C(=O)C2CCCN(Cc3ccc4nonc4c3)C2)c(C)c1 (configuration not stated) | inactive
Cc1sc2nc(SCCO)n(-c3ccccc3)c(=O)c2c1C | 10.4 µM (active)
Cc1ccc(C(=O)N2CC(=O)Nc3ccc(F)cc3C2c2ccc(F)cc2)cc1 (configuration not stated) | 1.47 µM (active)
COc1ccccc1C(CNC(=O)c1cccc(S(=O)(=O)Nc2ccc(F)cc2)c1)N(C)C (configuration not stated) | 8.28 µM (active)
O=C(NCCCNC(=O)c1ccccc1Cl)c1cnccn1 | inactive
C=CCc1cccc(/C=N/NC(=O)COc2ccc(-n3cnnn3)cc2)c1O | inactive
O=C1CCc2cc(S(=O)(=O)N3CCC(C(=O)NCc4ccccc4Cl)CC3)ccc2N1 | 13.1 µM (active)
COc1ccc(-n2nnnc2CNC(=O)c2ccc3ccccc3c2)cc1 | inactive
Cc1ccc(-n2ncc3c(=O)[nH]cnc32)c(C)c1 | 14.7 µM (active)
COc1ccc(C(CNCC(=O)Nc2ccccc2F)N(C)C)cc1 (configuration not stated) | inactive
CN(CC(=O)Nc1c(Cl)cccc1Cl)C(=O)c1ccncc1 | inactive
COc1ccc(CCNC(=O)C2CCCN2C(=O)Nc2ccccc2)cc1OC (configuration not stated) | inactive

SMILES | Potency
Cc1onc(-c2c(F)cccc2Cl)c1C(=O)N(C)CC(=O)Nc1cccc(F)c1 | inactive
O=C(Nc1ccn(Cc2ccccc2)n1)c1cccc(F)c1 | inactive
C=C(C)Cn1c(N2CCN(CC)CC2)nc2c1c(=O)[nH]c(=O)n2C | 2.33 µM (active)
Cc1ccccc1CN1CCC(C(=O)Nc2ccc(Oc3cccnc3)cc2)CC1 | inactive
COc1ccccc1CN1CC(C(=O)NCCc2cn[nH]c2)CCC1=O (configuration not stated) | inactive
Cc1cccn2c(=O)c(/C=C(\C#N)C(N)=O)c(N3CCCCCC3)nc12 | inactive
COC(=O)c1cc(N2CCNCC2)nc2ccccc12 | inactive
COc1ccc(CCNS(=O)(=O)c2cn(C)nc2C)cc1 | inactive
Cc1ccc(OCC(=O)Nc2nnc(-c3ccco3)s2)cc1 | inactive
Cc1ccc(COC(=O)CN2C(=O)NC3(CCCC3)C2=O)cc1 | inactive
CN1CCN(c2ccc(S(=O)(=O)N3CCOCC3)cc2NC(=O)CCc2ccccc2)CC1 | inactive
O=C(NNc1ccccc1Cl)C(O)(c1cccc(C(F)(F)F)c1)c1cccc(C(F)(F)F)c1 | 2.62 µM (active)
COc1ccccc1NC(=O)CSc1nnc(CNC(=O)c2ccccc2F)o1 | 1.65 µM (active)
CCOc1ccc(CN2CCC(n3nccc3NC(=O)C3CC3)CC2)cc1CO | inactive
COc1ccc(NCCc2ccccn2)cc1 | inactive
O=C(CNS(=O)(=O)c1ccccc1)N1CCN(C(=O)c2ccco2)CC1 | inactive
CCOc1cc(/C=N/Nc2cc(C)nc3ccc(C)cc23)ccc1O | inactive
COc1cccc(C(=O)NCCS(=O)(=O)NCC2CCCO2)c1 (configuration not stated) | inactive
CC(=O)Nc1ccc(S(=O)(=O)N(C)c2nc3ccccc3nc2Cl)cc1 | inactive
CSC1=NCCN1C(=O)Cc1cccc2ccccc12 | inactive
Cc1cc(N2CCCC2)n2nc(C)c(-c3ccccc3)c2n1 | inactive
COc1ccc(N2CCN(C(=O)C3CCN(S(=O)(=O)c4ccc(C)cc4)CC3)CC2)cc1 | inactive
COC(=O)C1C(=O)NCC1c1ccc(C)cc1 (configuration not stated) | inactive
Cc1cc(=O)n2nc(N3CCCC3C(=O)NCCCN3CC(C)CC(C)C3)sc2n1 (configuration not stated) | inactive
CC(C)CN(CC(C)C)C(=O)CN1c2cccc3cccc(c23)S1(=O)=O | inactive
CCN(CC)C(=O)c1ccc(O)c(OC)c1 | inactive

SMILES | Potency
Cc1ccc(NC(=O)c2nc[nH]c2C(=O)N[C@@H](CCCCNC(=O)OC(C)(C)C)C(=O)OC(C)(C)C)cc1 | 11.7 µM (active)
c1ccc2cc(CCCc3cc4ccccc4cn3)ncc2c1 | inactive
Cc1ccc(S(=O)(=O)N2CCN(C(=O)c3ccc(-n4cncn4)c([N+](=O)[O-])c3)CC2)cc1 | inactive
Cc1c(NC(=O)c2cc(-c3ccc(Br)cc3)on2)c(=O)n(-c2ccccc2)n1C | inactive
COc1ccc(S(=O)(=O)N(CC(=O)N/N=C/c2ccc(C(=O)O)cc2)Cc2ccccc2)cc1OC | inactive
Cc1nc(Cl)cc(N/N=C/c2ccccc2)n1 | inactive
Cc1ccccc1Cn1c2ccccc2c2cnn(CC(=O)NCc3ccco3)c(=O)c21 | inactive
COC(=O)c1ccc(NC(=O)c2cc3c(CO)cnc(C)c3oc2=Nc2cccc(C(N)=O)c2)cc1 | inactive
CCn1cc(/C=C(\NC(=O)c2cc(OC)c(OC)c(OC)c2)C(=O)N2CCN(C)CC2)c2ccccc21 | inactive
CCOc1cc(N2CCOCC2)c(OCC)cc1NC(=O)COc1cccc2cccnc12 | 9.28 µM (active)
CCC(=O)Nc1ccccc1N1CCN(S(C)(=O)=O)CC1 | inactive
CCC(=O)c1ccc(OCC(=O)N(CC)CC2COc3ccccc3O2)cc1 (configuration not stated) | inactive
COc1ccc(C(C)C)cc1S(=O)(=O)Nc1ncn[nH]1 | inactive
O=C1C(=O)N(CCCO)C(c2ccccc2)/C1=C(\O)c1ccc(Br)cc1 (configuration not stated) | inactive
CCNC(=S)N1CCN(C(=O)c2ccco2)CC1 | inactive
COc1ccc(-c2noc(C(C)NS(=O)(=O)c3ccc(NC(C)=O)cc3)n2)cc1 (configuration not stated) | inactive
CC(=O)Nc1ccc(NC(=O)CSC2=NS(=O)(=O)c3ccccc3N2)cc1 | inactive
COc1ccc(N2CCN(C(=O)CCNC(=O)c3ccc(Br)cc3)CC2)cc1 | inactive
CCCn1nnnc1NCc1ccc(OC)cc1 | inactive
COc1ccc2nc(SCC(=O)Nc3c(C)cc(C)cc3C)[nH]c2c1 | inactive
COc1ccc(OC)c(NC(=S)N2CCc3ccccc3C2)c1 | 4.15 µM (active)
COc1ccc(Cl)cc1-n1c(C)cc(C(=O)OCC(=O)N2CC(=O)Nc3ccccc32)c1C | 4.15 µM (active)
CCOc1ccc(N/C(N)=N/c2nc(C)c(C)c(=O)[nH]2)cc1 | inactive
N#Cc1c(Cl)nc(-c2cccnc2)nc1-c1ccccc1 | inactive
O=C(NCc1ccccc1)C1=C[C@@H](c2ccc(C(F)(F)F)cc2)C[C@@H](OCc2ccc(CO)cc2)O1 | 4.65 µM (active)
COc1cccc(C(=O)NCCSc2ccc(Br)cc2)c1 | inactive

SMILES | Potency
CC(Oc1ccccc1)C(=O)Nc1oc(-c2ccco2)c(-c2ccco2)c1C#N (configuration not stated) | inactive
Cc1cc(C)cc(NC(=O)CCN2C(=O)c3ccccc3C2=O)c1 | inactive
CCN1C(=NCc2ccc(OC)cc2)N[C@@H](CCc2ccccc2)[C@H](C(=O)NCc2ccc(OC)cc2)[C@H]1C | inactive and 5.22 µM (active)
COc1ccccc1-n1c(SCC(=O)Nc2cccc(C(=O)O)c2)nnc1-c1ccccc1O | inactive
O=C(Nc1cc(C(F)(F)F)ccc1Cl)C(=O)N1CCCCC1 | inactive
O=C(O)C(c1ccccc1)N1C(=O)/C(=C\c2ccc(-c3cccc(Cl)c3)o2)SC1=S (configuration not stated) | inactive
O=c1oc2ccccc2c(CNc2ccccc2)c1[N+](=O)[O-] | inactive
COC(=O)C1=C(N)Oc2cc(C)oc(=O)c2C1c1cccnc1 (configuration not stated) | inactive
CC(=O)Nc1ccc(Nc2cc(C)nc(Nc3ccc(NC(C)=O)cc3)n2)cc1 | 2.94 µM (active)
COc1ccc(NC(=O)c2cnc(NS(=O)(=O)c3ccccc3)nc2)cc1 | inactive
CCn1c(-c2ccncc2)n[nH]c1=S | inactive
Cc1ccc(NC(=O)CN2C(=O)NC(C)(c3ccc(Cl)cc3)C2=O)c(Br)c1 (configuration not stated) | inactive
Cc1sc2ncn(CC(=O)NCCCC(=O)N(C)Cc3ccccc3)c(=O)c2c1C | inactive
COc1ccc2[nH]c(=O)c(CN(CC3CCCO3)C(=O)Nc3ccccc3)cc2c1 (configuration not stated) | inactive
COc1ccccc1C(=O)N(Cc1ccc(C)o1)C1CCS(=O)(=O)C1 (configuration not stated) | inactive
N#C/C(=C\c1cccnc1)C(=O)Nc1ccc(SC(F)F)cc1 | inactive
CCOc1cc(C(C(=O)NCC2CCCO2)N(C(=O)Cn2nnc3ccccc32)c2cccc(OC)c2)ccc1O (configuration not stated) | inactive
FC(F)(F)C1CCCN(c2nsc3ccccc23)C1 (configuration not stated) | inactive
Cc1ccc(CNCc2ccc3c(c2)OCO3)c(C)c1 | inactive
Clc1ccc2c(c1)C1=C(C(c3ccncc3)O2)C(c2ccc(Br)cc2)n2ncnc2N1 (configuration not stated) | 3.29 µM (active)
Cc1cccn2c(=O)c3cc(C(=O)NCCN4CCOCC4)c(=N)n(Cc4cccnc4)c3nc12 | 7.38 µM (active)
O=C(NCc1ccco1)c1cccn2c(=O)c3c4c(sc3nc12)CCCC4 | inactive
CC1CCCCC12NC(=O)N(CC(=O)Nc1ccc(S(=O)(=O)Nc3ncccn3)cc1)C2=O (configuration not stated) | inactive
N#Cc1nc(Cc2ccccc2)oc1NCCc1ccccc1 | inactive
